# High-throughput results (PubChem BioAssay)
# In the library only some 4.6% were active in any assay of this set; here they are far more common.
# SKKanGAS inh: SKKanGAS growth inhibition; S. pyogenes SKKanGAS, kanamycin growth, BacTiter-Glo, 6 h; inhibition, % at 7.5 µM; 300,000 compounds, 1.3% hits;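 active = mean replicate score, as percent of positive control median, at least 50; inconclusive = mean below 50 but one replicate at or above 50; inactive = mean and every replicate below 50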;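 note: strain carries kanamycin resistance gene driven by streptokinase promoter and grows in 40 µg/ml kanamycin; loss of luminescence reflects streptokinase promoter inhibition or plain growth inhibition; 0% = median of DMSO wells and 100% = positive control at its reference dose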
# tim10-1 inh: growth inhibitors of tim10-1 mutant yeast; 330,000 compounds, 2.2% hits; inhibition, % at 20 µM; S. cerevisiae tim10-1 ts strain growth, BacTiter-Glo, 24 h;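 active = inhibition of at least 40%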;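 note: mutant grown at 25 °C; 0% = DMSO wells with yeast and 100% = wells holding no yeast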
# NALP3 yeast inh: inhibitors of NALP3 inflammasome in yeast. Yeast reconstituted NLRP3/ASC/caspase-1, beta-gal luminescence, 24 h. inhibition, % at 10 µM. 330,000 compounds, 0.39% hits. AID 2825;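 active = inhibition of 50% or more; inactive = inhibition below 50%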;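 note: plate controls were induced DMSO wells for no effect and uninduced yeast grown without galactose for full effect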
# TIM10 inh: inhibits growth of TIM10 yeast strain; 330,000 compounds, 1.4% hits; inhibition, % at 10 µM; S. cerevisiae TIM10 strain growth, BacTiter-Glo luminescence, 24 h;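 active = inhibition of 40% or more at the single tested concentration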;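 note: wild-type TIM10 isogenic control strain grown at permissive 25 °C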
# tim23-1 inh: tim23-1 yeast growth inhibition | S. cerevisiae tim23-1 growth, BacTiter-Glo luminescence, 24 h | inhibition, % at 20 µM | 330,000 compounds, 1.3% hits;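 active = growth inhibition of the mutant yeast at or above 50%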;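 note: temperature-sensitive mutant grown at 25 °C; plate controls were DMSO-treated mutant yeast for no effect and medium wells lacking yeast for full effect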
# tim10-1 conf: confirmation of tim10-1 mutant yeast growth inhibitors; inhibition, % at 20 µM; S. cerevisiae tim10-1 ts strain growth, BacTiter-Glo, 24 h; 7,400 compounds, 56% hits; shares compounds with tim10-1 inh;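 active = inhibition of yeast growth at or above a set limit in either of two repeat tests at 20 µM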;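 note: tim10-1 mutant grown at permissive 25 °C to find synthetic lethal compounds; 0% = DMSO yeast wells and 100% = medium wells without yeast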
# TIM10 conf: confirmation of TIM10 yeast growth inhibitors; shares compounds with TIM10 inh; S. cerevisiae tim10 strain growth, BacTiter-Glo luminescence, 24 h; 4,600 compounds, 63% hits; inhibition, % at 10 µM;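 active = inhibition of yeast growth at or above a set limit in either of two replicates at 10 µM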;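 note: this counterscreen used the strain with wild-type TIM10; 0% = yeast with DMSO and 100% = medium wells lacking yeast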
# The depositor's hits bear a star; ? = inconclusive; / = not tested or not shown.
SMILES,SKKanGAS inh,tim10-1 inh,NALP3 yeast inh,TIM10 inh,tim23-1 inh,tim10-1 conf,TIM10 conf
N/C(=N\OC(=O)c1ccc(Cl)c(Cl)c1)c1cccnc1,0.2,60.2*,-13.8,71.8*,5.0,47.2*,75.5*
O=C(Cc1ccc(Br)c2ccccc12)N/N=C/c1ccccn1,-31.7,41.2*,7.1,40.1*,7.3,21.0,32.0*
Cc1c(Cl)cccc1NC(=S)NCc1ccc(Cl)cc1,34.0,24.5,15.2,-10.4,-10.5,/,/
O=C(CCN1CCN(c2ccccc2F)CC1)c1ccc(Br)cc1,5.1,36.3,14.0,5.5,26.2,/,/
O=c1c2ccccc2nc2c3ccccc3c(NCc3ccccn3)nn12,/,71.4*,14.7,70.7*,34.8,65.0*,63.2*
CSc1nc2ccc(NC(=O)c3ccc(F)c(F)c3)cc2s1,4.2,-7.7,26.0,1.9,-19.8,/,/
CN(C)Cc1nc2c(c(=O)[nH]1)C1(CCCCC1)Cc1ccccc1-2,-0.2,48.9*,-2.1,44.4*,21.9,38.3*,38.3*
C[C@@H](OC(=O)c1[nH]cnc1C(=O)NCc1ccc(CNC(=O)OC(C)(C)C)cc1)c1ccccc1,/,15.4,8.3,13.7,13.5,/,/
Cc1ccc(-c2nnc(Sc3nc4ccccc4o3)c3ccccc23)cc1,6.1,46.3*,28.9,48.0*,49.1,29.9*,37.8*
COc1cccc(OCc2cc(/C=N/Nc3ccc(C(=O)O)cc3)ccc2OC)c1,9.9,9.1,1.8,-15.2,18.8,/,/
CN1C(=O)NC(c2cccc(F)c2)C2=C1CC(C)(C)CC2=O (configuration not stated),-0.8,16.6,7.9,-0.7,6.4,/,/
O=C1/C(=C/c2cccnc2)SC(=S)N1CC1CCCO1 (configuration not stated),-2.6,18.8,23.8,28.4,41.6,/,/
CCCCCC(=O)NC(=S)Nc1ccc(Cl)cn1,-6.2,46.5*,2.8,44.0*,40.1,28.4*,6.1
O=C(NCC1CCCN1S(=O)(=O)c1ccccc1)C(=O)NC1CC1 (configuration not stated),-8.4,-9.4,9.0,-8.0,-14.4,/,/
Cc1ccc(-c2cc(-c3ccccc3)[nH]c(=S)c2C#N)cc1,9.9,54.3*,-1.0,2.4,35.7,25.9,/
Cc1ccnc(NC(=O)c2ccc([N+](=O)[O-])s2)c1,4.9,75.3*,3.2,69.0*,34.4,71.7*,79.9*
COc1ccc(S(=O)(=O)NNC(=O)c2ccccc2-n2cccc2)cc1,5.1,19.2,24.4,24.4,5.8,/,/
C=CCNc1nnc(SC2CC(=O)N(c3ccc(OCCC)cc3)C2=O)s1 (configuration not stated),-6.9,63.0*,18.9,67.6*,45.6,74.0*,69.4*
Cc1ccc(NC(=O)c2ccc3ccccc3n2)nc1,-6.0,52.1*,-1.8,70.2*,43.3,36.0*,74.4*
O=C(c1ccccc1)N1CCSc2sccc2C1=O,6.0,/,/,/,/,/,/
CC[C@@H]1CC=C[C@H]2[C@H]1C(=O)N(Cc1ccccc1)[C@H]2c1ccc2ccccc2c1,47.1,41.3*,3.2,45.0*,42.9,26.4,37.7*
CC1=NN(C(N)=S)C(=O)C1N=Nc1ccc(C)c(Br)c1 (configuration not stated),24.6,31.6,41.4,30.1,21.5,/,/
O=[N+]([O-])c1cccc(NC(=S)NCCc2ccccc2)c1,-14.7,47.5*,3.3,46.3*,32.3,29.8*,17.2
O=C(O)C1C2CCC(C2)C1C(=O)N1CCCC1 (configuration not stated),-0.4,-12.8,24.5,-4.6,10.1,/,/
COc1ccccc1NC(=O)CNC(=O)c1ccc(Br)o1,-4.2,5.0,17.8,-1.7,6.1,/,/
SMILES,SKKanGAS inh,tim10-1 inh,NALP3 yeast inh,TIM10 inh,tim23-1 inh,tim10-1 conf,TIM10 conf
CCn1cc(C(=O)O)c(=O)c2cnc(N3CCN(C(=S)Nc4ccccc4)CC3)nc21,-2.0,-6.5,22.7,5.7,5.7,/,/
Brc1ccc(C2=Nc3cccc4cccc(c34)N2)o1,4.7,24.9,14.2,15.0,13.4,/,/
CSc1ncccc1C(=O)Nc1nc(C(C)(C)C)cs1,4.5,10.8,39.3,18.3,43.6,/,/
COC(=O)C1CCN(C(=O)COC(=O)C2CCN(S(=O)(=O)c3ccc(C)c(C)c3)CC2)CC1,-3.0,-16.0,6.3,-4.0,-5.9,/,/
O=C(NC(=S)Nc1ccccc1Cl)c1cncc(Br)c1,4.8,1.8,43.9,-1.4,15.2,/,/
Cc1ccc(Nc2ncccc2C(=O)NCc2cccs2)c(C)c1,11.6,48.9*,1.1,50.6*,36.1,33.2*,39.0*
CC(=O)c1ccc(S(=O)(=O)NCCCC(=O)N(C)Cc2ccc3c(c2)OCO3)cc1,/,0.7,8.7,-2.8,-4.6,/,/
COc1ccc(OC)c(-c2cc(C3CCN(C(=O)OC(C)(C)C)CC3)[nH]n2)c1,0.4,40.0,5.1,9.4,18.8,5.7,/
S=C(NCc1ccco1)Nc1ccc(Oc2ccccc2)cc1,5.2,45.0*,30.1,46.2*,26.2,28.0,36.9*
C/C(CC(=O)N1CCN(C=O)CC1)=N\NC(=O)c1cc2ccccc2cc1O,4.6,18.8,-5.2,3.3,6.8,/,/
O=C(CSCC(=O)OCn1nnc2ccccc2c1=O)Nc1ccc(Cl)cc1,7.8,61.7*,-7.4,51.3*,46.8,54.9*,25.2
O=C(O)c1cccc(-n2sc3ccccc3c2=O)c1,/,1.3,22.5,2.4,8.9,/,/
CCOC(=O)c1ccc(N2C(=O)CC(Sc3nnc(C)s3)C2=O)cc1 (configuration not stated),0.8,54.6*,28.2,64.5*,38.0,77.7*,60.4*
C(=N\Nc1nc(Nc2ccccc2)nc(N2CCCCC2)n1)/c1ccco1,81.3*,49.8*,19.7,48.1*,46.7,31.2,37.3*
CC(=O)Nc1cccc(NC(=O)Cc2cccs2)c1,2.3,11.6,8.7,-6.6,6.6,/,/
COc1ccc(Sc2ccc(-c3nc4cnccn4c3NC3CCCCC3)cc2OC)cc1,/,13.3,16.9,11.8,21.0,/,/
CCCCNC(=O)/C(C#N)=C/c1cccnc1,-0.7,44.0*,17.6,50.1*,49.8,34.6*,38.9*
Cc1cccc(N2C(=O)CC(Sc3ccccc3C(=O)O)C2=O)c1 (configuration not stated),-0.6,49.3*,17.6,41.3*,34.3,46.0*,15.4
CC(C)OC(=O)/C(C#N)=C\c1cccnc1,-0.9,4.3,7.0,0.5,0.5,/,/
Cn1c(SCc2c(Cl)cccc2Cl)nnc1-c1cccs1,/,48.4*,42.9,47.5*,44.0,34.5*,33.6*
COc1ccc(S(=O)(=O)N2CCCCC2)cc1NC(=O)CCOc1cc(C)ccc1C,/,13.3,12.3,8.2,10.5,/,/
